Experimental findings from PubChem BioAssay are described below.

In experiment [1] the test system is PRMT1 (protein arginine N-methyltransferase 1). The experiment is described as follows: small molecules binding arginine methyltransferase PRMT1 – biochemical, small-molecule microarray, 635 nm fluorescence, primary screen (AID 1088).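 Also: binding of Prmt1 protein to compounds spotted on small-molecule microarray slides.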 The following applies: higher = more signal.
Experiment [2] can be described thus: growth effects on S. cerevisiae YJM789 – YJM789 clinical isolate, OD600, 24 h, basal, primary screen (AID 1089).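 Also: growth of clinical yeast isolate S. cerevisiae YJM 789 seeded 1000 cells per well; test concentration not given here.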 The settings on record: higher = more signal, called active from +8 up or from −8 down.
Experiment [3] can be described thus: S. pombe growth modifiers, basal conditions – strain 972, OD600, 24 h, no modulator, primary screen (AID 1090).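 Also: basal condition with compound alone and no growth modifier present; test concentration not given here.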 The settings on record: S. pombe 972 growth, higher = more signal, called active from +8 up or from −8 down.
Experiment [4] in a line: budding yeast growth modifiers under rapamycin – strain BY4716, OD600, 96 h, primary screen (AID 1091). Also: test concentration not given here. The following applies: S. cerevisiae BY4716 + rapamycin, higher = more signal, called active from +8 up or from −8 down.
For experiment [5], the target named is Torsin-1A-interacting protein 2 (Homo sapiens) (UniProt Q8NFQ8). The experiment is described as follows: small molecules binding lysate-expressed LULL1 – cell lysate, human LULL1 lysate, 635/667 nm fluorescence, primary screen (AID 1092).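 Also: probe is lysate of COS7 cells overexpressing human LULL1; score merges per-feature 667 nm fluorescence with signal-to-noise.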 The following applies: small-molecule microarray, hLULL1 lysate binding, 635 nm fluorescence; higher = more signal.
Chain of Torsin-1A-interacting protein 2 (Homo sapiens) (Q8NFQ8 whole entry, looked up): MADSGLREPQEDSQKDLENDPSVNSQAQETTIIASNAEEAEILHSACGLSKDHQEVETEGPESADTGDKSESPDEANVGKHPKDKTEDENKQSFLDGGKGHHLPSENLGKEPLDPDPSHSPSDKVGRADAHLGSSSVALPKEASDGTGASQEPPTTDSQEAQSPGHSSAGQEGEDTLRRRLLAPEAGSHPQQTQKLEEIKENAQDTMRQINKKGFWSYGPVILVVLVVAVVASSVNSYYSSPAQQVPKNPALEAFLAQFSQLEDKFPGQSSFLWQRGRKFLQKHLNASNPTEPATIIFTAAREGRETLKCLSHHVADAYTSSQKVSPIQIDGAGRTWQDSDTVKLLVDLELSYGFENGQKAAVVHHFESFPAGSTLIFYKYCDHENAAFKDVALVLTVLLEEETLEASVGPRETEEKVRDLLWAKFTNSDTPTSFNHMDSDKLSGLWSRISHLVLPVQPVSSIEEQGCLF
A short description of experiment [6]: optical density change of DRC41 E. coli – strain DRC41, OD650, 24 h, E. coli filamentation project, primary screen (AID 1093).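 Also: MC1000 strain lacking acrAB efflux and sulA so SOS filamentation is blocked; test concentration not given here.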 The following applies: E. coli DRC41 growth, higher = more signal, called active from +8 up or from −8 down.
Experiment [7] in a line: probe aLefty2 binding to arrayed compounds – biochemical, biotinylated probe, 635/667 nm fluorescence, primary screen (AID 1094).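 Also: score merges spot fluorescence near 667 nm with spot signal-to-noise ratio.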 The settings on record: small-molecule microarray, higher = more signal.
Experiment [8] concerns Noggin (protein binding on small-molecule microarray). The experiment is described as follows: small molecules binding Noggin protein – biochemical, 635/667 nm fluorescence, primary screen (AID 1095).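 Also: score merges 667 nm feature fluorescence with signal to noise over triplicate slides.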 The settings on record: 635 nm fluorescence, higher = more signal.
Experiment [9] addresses Neurogenic locus notch homolog protein 3 (Homo sapiens) (UniProt Q9UM47). The experiment is described as follows: small molecules binding NOTCH3 protein – biochemical, 635/667 nm fluorescence, primary screen (AID 1096). The following applies: small-molecule microarray, 635 nm fluorescence, higher = more signal.
Experiment [10] can be described thus: probe aEGFR binding to arrayed compounds – biochemical, biotinylated probe, 635/667 nm fluorescence, primary screen (AID 1097).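 Also: probe is a biotinylated anti-EGFR antibody binding compounds printed on slides; score combines fluorescence near 667 nm and signal to noise of each spot.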 The settings on record: small-molecule microarray, higher = more signal.

Structures are written as SMILES. Activity calls are given as the source filed them.

Chain of Neurogenic locus notch homolog protein 3 (Homo sapiens) (Q9UM47 whole entry, looked up): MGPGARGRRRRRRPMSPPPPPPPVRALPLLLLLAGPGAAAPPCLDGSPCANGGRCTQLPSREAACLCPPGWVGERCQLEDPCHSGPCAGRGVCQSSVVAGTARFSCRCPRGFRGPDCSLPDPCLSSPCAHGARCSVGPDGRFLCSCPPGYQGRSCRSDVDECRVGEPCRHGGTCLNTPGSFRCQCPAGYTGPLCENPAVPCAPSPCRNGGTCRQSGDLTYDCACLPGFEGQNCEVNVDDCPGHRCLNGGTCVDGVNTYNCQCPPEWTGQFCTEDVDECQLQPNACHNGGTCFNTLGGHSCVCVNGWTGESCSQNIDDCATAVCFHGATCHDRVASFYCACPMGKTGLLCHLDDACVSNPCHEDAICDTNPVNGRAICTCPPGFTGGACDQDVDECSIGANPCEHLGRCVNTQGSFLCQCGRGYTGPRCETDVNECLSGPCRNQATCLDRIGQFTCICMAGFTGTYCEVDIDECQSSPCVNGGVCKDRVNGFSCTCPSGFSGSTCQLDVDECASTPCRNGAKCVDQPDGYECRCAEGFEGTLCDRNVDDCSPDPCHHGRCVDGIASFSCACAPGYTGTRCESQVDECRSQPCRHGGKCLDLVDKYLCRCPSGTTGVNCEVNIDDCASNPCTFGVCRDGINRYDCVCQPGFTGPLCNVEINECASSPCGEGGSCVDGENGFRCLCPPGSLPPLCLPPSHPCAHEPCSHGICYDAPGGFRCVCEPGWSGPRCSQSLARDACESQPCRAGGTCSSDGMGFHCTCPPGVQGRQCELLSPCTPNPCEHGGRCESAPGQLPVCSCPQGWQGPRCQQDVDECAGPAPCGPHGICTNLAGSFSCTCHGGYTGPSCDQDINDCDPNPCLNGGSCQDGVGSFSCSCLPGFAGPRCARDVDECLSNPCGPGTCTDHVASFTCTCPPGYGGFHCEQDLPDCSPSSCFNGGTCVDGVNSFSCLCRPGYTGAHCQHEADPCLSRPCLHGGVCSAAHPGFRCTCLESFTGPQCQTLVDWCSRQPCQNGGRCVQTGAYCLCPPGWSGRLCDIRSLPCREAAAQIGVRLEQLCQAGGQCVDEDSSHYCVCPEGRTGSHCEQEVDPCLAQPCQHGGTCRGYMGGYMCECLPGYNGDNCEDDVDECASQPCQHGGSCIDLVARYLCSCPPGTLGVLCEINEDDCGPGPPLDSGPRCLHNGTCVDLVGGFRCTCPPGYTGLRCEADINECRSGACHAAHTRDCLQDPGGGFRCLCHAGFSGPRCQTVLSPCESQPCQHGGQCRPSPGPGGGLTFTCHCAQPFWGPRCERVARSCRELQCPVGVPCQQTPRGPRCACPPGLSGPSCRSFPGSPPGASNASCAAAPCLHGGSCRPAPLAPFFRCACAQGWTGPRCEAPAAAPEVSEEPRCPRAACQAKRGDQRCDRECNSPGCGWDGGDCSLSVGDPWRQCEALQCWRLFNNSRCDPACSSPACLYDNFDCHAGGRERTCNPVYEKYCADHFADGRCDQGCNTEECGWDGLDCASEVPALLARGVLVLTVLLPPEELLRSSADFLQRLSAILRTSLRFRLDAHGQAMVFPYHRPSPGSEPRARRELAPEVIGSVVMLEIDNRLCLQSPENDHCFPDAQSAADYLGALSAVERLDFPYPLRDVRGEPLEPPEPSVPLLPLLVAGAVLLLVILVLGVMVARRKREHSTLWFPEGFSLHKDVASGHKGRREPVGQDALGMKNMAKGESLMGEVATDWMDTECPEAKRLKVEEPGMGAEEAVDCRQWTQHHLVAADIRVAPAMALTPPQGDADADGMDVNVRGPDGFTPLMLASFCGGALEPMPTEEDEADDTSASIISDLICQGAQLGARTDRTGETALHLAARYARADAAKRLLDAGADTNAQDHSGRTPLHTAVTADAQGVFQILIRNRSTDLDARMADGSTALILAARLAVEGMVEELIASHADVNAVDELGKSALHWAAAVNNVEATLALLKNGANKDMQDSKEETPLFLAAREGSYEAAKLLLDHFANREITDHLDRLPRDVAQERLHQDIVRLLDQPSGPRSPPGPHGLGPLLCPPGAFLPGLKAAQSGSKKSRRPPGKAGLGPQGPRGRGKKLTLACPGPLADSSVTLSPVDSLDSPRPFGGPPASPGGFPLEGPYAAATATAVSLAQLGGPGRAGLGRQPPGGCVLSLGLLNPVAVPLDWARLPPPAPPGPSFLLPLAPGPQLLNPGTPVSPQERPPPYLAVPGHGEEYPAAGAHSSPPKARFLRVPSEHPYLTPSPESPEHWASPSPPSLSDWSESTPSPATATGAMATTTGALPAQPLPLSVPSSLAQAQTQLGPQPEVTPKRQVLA

Take `CC(C)N1CC=CC23O[C@@H]4/C=C\CCCOC(=O)C4[C@H]2C(=O)N(C(C)CO)[C@@H]3C1=O` (stereo not given in full): the composite z-score is 0.336 in experiment [1]; 1.95 in [5]; -0.174 in experiment [7]; -1.25 in experiment [8]; -0.155 in [9]; -0.297 in [10]. Also, the z-score in [2] is -1 (inactive); in experiment [3], -1.09 (inactive); in [4], -1.08 (inactive); in experiment [6] it was 1.8 (inactive).

`C=C(C(=O)CC[C@@H](OC(=O)c1ccccc1-c1ccccc1C(=O)O)c1cccc(OCCO)c1)C(C)C`: the composite z-score in [1] was 1.46; in experiment [5], -0.104; in experiment [7], -0.118; in [8], 0.782; in experiment [9], 0.164; in experiment [10], -0.182. Moreover, the z-score was 0.433 (inactive) in experiment [2], -0.0072 (inactive) in experiment [3], -0.641 (inactive) in experiment [4] and 0.355 (inactive) in experiment [6].

Consider `COC(=O)[C@@]1(Cc2ccc(F)cc2)[C@H]2c3cc(C(=O)N(C)C)n(Cc4ccc(C(F)(F)F)nc4)c3C[C@H]2CN1C(=O)c1ccccc1`, for which the composite z-score in [1] is 1.32; in experiment [5], 3.71; in experiment [7], 0.317; in experiment [8], 0.108; in experiment [9], 1.02; in experiment [10], 0.379. The z-score in experiment [2] was 0.538 (inactive); in [3], 0.909 (inactive); in [4], 4.36 (inactive); in experiment [6], -0.366 (inactive).

`C[N+](C)(C)CCCC[C@@H]1NC(=O)[C@H]2C[C@@H](C(=O)O)[C@@H](c3ccc(O)cc3)N2C1=O`: the composite z-score in experiment [1] was 0.777; in [5], 2.61; in experiment [7], -0.0481; in [8] it was 0.447; in [9] it was 0.5; in experiment [10], -0.158. The z-score in experiment [2] was -1.56 (inactive); in experiment [3], -1.28 (inactive); in experiment [4] it was -0.5 (inactive); in experiment [6], 1.26 (inactive).

On to `CN1C(=O)C2C=CC(C(O)c3ccc([N+](=O)[O-])cc3)N(Nc3ccccc3)C2C1=O` (stereo not given), for which the composite z-score in experiment [1] was 1.38; in experiment [5], 3.25; in experiment [7] it was 0.222; in [8], -0.0487; in experiment [9], 1.03; in experiment [10], 0.0089. In addition, the z-score is 0.439 (inactive) in [2], -0.184 (inactive) in experiment [3], 0.315 (inactive) in [4] and -1.69 (inactive) in [6].

As to `COC(=O)C(CC#Cc1ccc2c(c1)[C@]1(C(=O)N2)[C@H](C(=O)N2CCN(c3ncccn3)CC2)[C@H]2C(=O)O[C@H](c3ccccc3)[C@H](c3ccccc3)N2[C@@H]1c1ccc(O)cc1)C(=O)OC`, the composite z-score was 1.53 in experiment [1]; 3.25 in experiment [5]; 0.759 in experiment [7]; 1.73 in [8]; 1.01 in experiment [9]; 1.05 in [10]. The z-score is 1.04 (inactive) in [2], 1.1 (inactive) in [3], 0.183 (inactive) in [4] and -0.333 (inactive) in experiment [6].
